# Source: PubChem BioAssay AID1030 (National Center for Advancing Translational Sciences (NCATS), 2008)
# About 16,000 (7.3%) of roughly 220,000 compounds were called active. Inconclusive results (about 25%) are left out. The list comes from a sample in which actives are over-represented; it also holds similar structures and randomly drawn compounds. A number with no mark means an inactive call. Calls follow the shape of the dose curve; as a rule, active = well fitted inhibition curve with a large enough effect (not every such curve was filed as active); inconclusive = small, poorly fitted or top-dose-only effect, or another doubt; inactive = no such curve, though single readings can be large or run the other way.
# Molecular target: Aldehyde dehydrogenase 1A1 (Homo sapiens) (UniProt P00352)
# Sequence (P00352 whole entry, looked up): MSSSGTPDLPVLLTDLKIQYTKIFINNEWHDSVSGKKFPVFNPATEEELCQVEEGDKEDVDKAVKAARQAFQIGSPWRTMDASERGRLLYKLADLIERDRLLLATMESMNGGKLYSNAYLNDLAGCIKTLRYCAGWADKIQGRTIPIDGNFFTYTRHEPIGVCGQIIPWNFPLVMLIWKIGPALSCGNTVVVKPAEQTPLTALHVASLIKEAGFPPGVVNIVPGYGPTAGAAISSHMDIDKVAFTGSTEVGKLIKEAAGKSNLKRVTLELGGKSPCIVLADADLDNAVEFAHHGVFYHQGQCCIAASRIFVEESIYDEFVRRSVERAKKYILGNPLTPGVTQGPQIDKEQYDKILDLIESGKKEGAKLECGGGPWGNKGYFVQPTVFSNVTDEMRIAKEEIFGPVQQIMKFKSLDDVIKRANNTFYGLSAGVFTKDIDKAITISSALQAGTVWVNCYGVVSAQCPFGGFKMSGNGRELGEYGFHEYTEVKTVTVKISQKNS
# Assay: qHTS Assay for Inhibitors of Aldehyde Dehydrogenase 1 (ALDH1A1);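 as to activity, negative = inhibition: plate controls were no enzyme wells and a reference inhibitor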
# Details: Purified ALDH1A1, NADH fluorescence, propionaldehyde substrate; series mostly up to 75.3 µM; activity, negative = inhibition: at the top concentration
# Potency is read from the fitted curve at half-maximal effect.
Structure (SMILES),"activity, negative = inhibition",Potency
CC1CC(=O)Nc2ccccc2N1S(=O)(=O)c1cccs1 (configuration not stated),6.68%,–
O=C(NNS(=O)(=O)c1ccccc1C(F)(F)F)c1cc2ncc(C(F)(F)F)cc2s1,6.32%,–
Cc1c(C=O)c2ccccc2n1CC(=O)O,2.12%,–
Cn1nnnc1SCC(=O)Nc1nc2ccccc2s1,-8.43%,–
COc1c(C)cc(C(=O)C2CCCN(S(=O)(=O)c3c(C)noc3C)C2)cc1C (configuration not stated),-2.76%,–
S=C(NCCc1ccccc1)NCC1CCCO1 (configuration not stated),4.66%,–
COc1ccc(C(=O)NC(=S)NNC(=O)c2c(-c3ccccc3)noc2C)cc1,-11.2%,–
CCOC(=O)/C(C#N)=C/c1ccc(OCC(=O)Nc2ccccc2)c(OC)c1,-10.2%,–
CC(NC(=O)COC(=O)c1ccc2c(c1)OCO2)c1ccccc1 (configuration not stated),-4.82%,–
O=C(c1ccccc1)c1ccc(OC(=O)N2CCCC2)cc1,-4.99%,–
CC(C)C(=O)Nc1ccc(C(=O)NNC(=O)c2cccs2)cc1,4.21%,–
CCc1ccc(C2C(C#N)=C(N)Oc3n[nH]c(CC(=O)OC)c32)cc1 (configuration not stated),-2.99%,–
CCCCOc1ccc(N(CC(=O)NC(C)C)C(=O)CCC(=O)Nc2ccccn2)cc1,-2.58%,–
Cc1cccn2c(CN(C)C3CCCc4ccccc43)c(C(=O)N3CCOCC3)nc12 (configuration not stated),-12.9%,–
COc1ccc(-c2nc3c(c4c2C[C@H](c2ccccc2)OC4)CN(C(=O)c2cccnc2)CC3)c(C)c1,–,0.355 µM (active)
Cc1ccc(-c2csc(NC(=O)c3cnccn3)n2)cc1C,0.726%,–
O=C(O)CCCC(=O)Nc1ccc(Oc2cccc(C(F)(F)F)c2)nc1,9.57%,–
COc1ccc(/C=N/NC(=O)c2ccncc2)cc1CN1CCCc2ccccc21,-1.8%,–
COc1ccc(C(c2nnnn2Cc2cccs2)N2CCN(c3ccccc3)CC2)cc1OC (configuration not stated),–,2 µM (active)

Structure (SMILES),"activity, negative = inhibition",Potency
CCCCNC(=O)CSc1nc2ccc(NC(=O)CSc3nnc(COc4ccccc4C)n3C)cc2s1,–,3.55 µM (active)
CCC(C(=O)OCC(=O)Nc1ccccc1-c1ccccc1)c1ccccc1 (configuration not stated),-5.66%,–
CCn1cc(/C=C2/SC(=S)NC2=O)c(C)n1,-5.29%,–
Cc1nn2c(c1-c1ccccc1)N=C(c1ccco1)CC2c1ccccc1 (configuration not stated),–,22.4 µM (active)
COc1ccccc1CNC(=O)CNC(=O)c1cn(-c2ccccc2OC)c(=O)c2ccccc12,-5.29%,–
Clc1ccc(-c2ncc3ccccn23)c(Cl)c1,-5.79%,–
Cc1ccc(S(=O)(=O)N(C)C)cc1NC(=O)COC(=O)c1c(C)noc1C,10.9%,–
Cc1nn(Cc2ccccc2)c2c1C(c1ccccc1)C(C#N)=C(N)O2 (configuration not stated),–,7.08 µM (active)
Cc1cc(C)cc(OCC(=O)Nc2ccc(S(=O)(=O)Nc3ccccn3)cc2)c1,-1.38%,–
COc1cccc(NC(=O)Cc2ccc(C)cc2)c1,0.617%,–
COc1ccc(-c2ccc(CCC(=O)O)n2NC(=O)c2ccc(C(C)(C)C)cc2)cc1,–,2.24 µM (active)
COc1ccc(/C=N/n2c(C)cc(C)cc2=O)cc1,3.71%,–
COC(=O)CNC(=O)c1ccc(OC2CCN(C(=O)C3CC3)CC2)cc1,0.14%,–
COc1ccc(-c2nc(-c3ccccc3)oc2Nc2ccc3ccccc3c2)cc1,-9.62%,–
NS(=O)(=O)c1ccc(NC(=S)NC(=O)c2cccc(Br)c2)cc1,–,25.1 µM (active)
O=C(C1=C[C@H](c2coc3ccccc3c2=O)C[C@H](OCc2ccc(CO)cc2)O1)N1CCN(Cc2ccccc2)CC1,-12.4%,–
O=C(O)CCCCOn1ccnc1,-0.454%,–
O=C(NCc1ccco1)c1ccc(Cn2c(=O)c3sccc3n(Cc3ccc(F)cc3)c2=O)cc1,7.09%,–
Cc1ccc(SC(C)C(=O)NCc2ccc(F)cc2)cc1 (configuration not stated),10.6%,–

Structure (SMILES),"activity, negative = inhibition",Potency
CCc1ccc(/C=C2\SC(N3CCOCC3)=NC2=O)cc1,1.81%,–
CCOC(=O)Cn1c(=O)oc2cc(S(=O)(=O)N(C)Cc3ccco3)ccc21,–,15 µM (active)
CCC(CC)C(=O)Nc1ccc(S(=O)(=O)Nc2nccs2)cc1,-0.847%,–
COc1ccccc1CC(NC(C)=O)C(=O)NC1CCN(C(=O)Nc2ccccc2Cl)CC1 (configuration not stated),-12.5%,–
Cc1ccc(-c2nnn(CC(=O)N(Cc3ccco3)C(C(=O)NC(C)(C)C)c3ccncc3)n2)o1 (configuration not stated),-10%,–
Cc1nn(Cc2ccc(F)cc2)c(C)c1NC(=O)c1cccnc1Cl,10.5%,–
O=C(NCc1ccccc1)C1=C[C@@H](C2CCCCC2)C[C@@H](OCc2ccc(CO)cc2)O1,–,12.6 µM (active)
Cc1c(NC(=O)CCCOc2ccccc2)cccc1[N+](=O)[O-],-17.8%,–
CCOC(=O)C1(Cc2ccccc2C(F)(F)F)CCN(C(=O)c2cc(C)n(C)n2)CC1,-6.02%,–
COc1ccc(NS(=O)(=O)c2ccc(NC(=S)NC(=O)CC(C)C)cc2)cc1,–,12.6 µM (active)
CC(C)OCCCNC(=S)N1CCC(C(=O)c2ccc3c(c2)OCCO3)CC1,-11.4%,–
Cc1cc(C)c(NC(=O)C[N+](C)(C)CC(O)COc2cccc3ccccc23)c(C)c1 (configuration not stated),-4.91%,–
CCn1c(SCC(=O)c2ccc(Cl)s2)nnc1-c1cccs1,-17.9%,–
CCOC(=O)N1CCN(CC(=O)Nc2ccc(F)cc2)CC1,-2.18%,–
S=C(c1ccc(-c2ccccc2)o1)N1CCCCC1,–,3.55 µM (active)
CCOc1ccc(-c2n[nH]c(C)c2-c2ccccn2)c(O)c1,4.95%,–
COC(=O)/C(NC(C)=O)=C(\C)c1ccc(Cl)cc1,5.6%,–
CN(C)CCCSc1ccccc1NC(=O)/C=C/c1ccccc1,1.08%,–
COc1ccc(C(=O)CSc2nccc(=O)[nH]2)cc1,-7.29%,–
